Reference: PubChem BioAssay (Tox21)
Values joined by “and” are separate entries in the source; they are usually repeats but may differ in a detail not shown here. Identical values can stand only once. Inconclusive results are not listed. Where a call stands in place of a potency, no number is given. Where a structure was tested more than once in an assay, its records may differ in their call. Active and inactive are the calls of the source. The call rests on the fitted dose curve; in most records, active means well fitted inhibition curve with a large enough effect in the repeat runs; inconclusive means weak or mixed curves; inactive means no such curve, though single readings can be large or run the other way.

Molecular target: Cytochrome P450 2C9 (Homo sapiens) (UniProt P11712)
Assay: Cytochrome P450 Family 2 Subfamily C Member 9 (CYP2C9) small molecule antagonists: luciferase reporter qHTS assay (AID 1671198)
Conditions: P450-Glo CYP2C9 enzyme assay, luciferin luminescence; series mostly up to 115 µM; activity change, negative = inhibition: at the top concentration
Summary of the method: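 P450-Glo proluciferin substrate with CYP2C9 enzyme; 10 min RT preincubation, then NADPH regeneration 1 h at 37C; luciferin detection reagent 20 min RT, luminescence in relative luminescence units.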
Further: nearly all actives have a fitted effect of over 50% in size.
Potency means the concentration at half of the fitted maximal effect.

Sequence of Cytochrome P450 2C9 (Homo sapiens) (P11712 whole entry, looked up): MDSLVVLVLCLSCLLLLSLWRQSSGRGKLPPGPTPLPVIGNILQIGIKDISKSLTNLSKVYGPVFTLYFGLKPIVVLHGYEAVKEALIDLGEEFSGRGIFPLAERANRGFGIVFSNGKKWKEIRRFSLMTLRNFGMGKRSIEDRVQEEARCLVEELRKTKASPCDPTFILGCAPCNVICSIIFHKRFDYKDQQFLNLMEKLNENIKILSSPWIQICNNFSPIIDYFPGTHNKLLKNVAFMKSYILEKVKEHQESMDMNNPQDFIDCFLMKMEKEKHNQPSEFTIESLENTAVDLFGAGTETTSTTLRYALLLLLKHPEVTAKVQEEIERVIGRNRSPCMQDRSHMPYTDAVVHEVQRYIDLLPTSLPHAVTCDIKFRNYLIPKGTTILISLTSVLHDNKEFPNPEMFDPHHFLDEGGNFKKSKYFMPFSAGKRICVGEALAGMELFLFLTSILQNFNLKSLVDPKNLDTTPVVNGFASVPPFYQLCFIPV

| Structure (SMILES) | Potency |
| --- | --- |
| CNC(=O)O/N=C/C(C)(C)S(C)=O (stereo not given) | inactive |
| CNC(=O)O/N=C(\SC)C(=O)N(C)C | inactive |
| Cc1cc(O)ccc1Cl | inactive |
| c1ccc2c(c1)CCCC2 | inactive |
| CCOP(=S)(OCC)Oc1cc(C)nc(C(C)C)n1 | 35.8 µM (active) and 2.83 µM (active) and 2.45 µM (active) |
| COC(C)(C)CCCC(C)C/C=C/C(C)=C/C(=O)OC(C)C (stereo not given) | 62.2 µM (active) and 17.4 µM (active) |

Molecular target: Cytochrome P450 1A2 (Homo sapiens) (UniProt P05177)
Assay: Cytochrome P450 Family 1 Subfamily A Member 2 (CYP1A2) small molecule antagonists: luciferase reporter qHTS assay (AID 1671199)
Conditions: P450-Glo CYP1A2 enzyme, luciferin luminescence, 1 h; series mostly up to 115 µM; activity change, negative = inhibition: at the top concentration
Summary of the method: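 P450-Glo CYP1A2 enzyme–proluciferin substrate mix with compound 10 min at room temperature, then NADPH regeneration 1 h at room temperature. Luciferin detection reagent added, luminescence read after 20 min; furafylline positive control.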

Sequence of Cytochrome P450 1A2 (Homo sapiens) (P05177 whole entry, looked up): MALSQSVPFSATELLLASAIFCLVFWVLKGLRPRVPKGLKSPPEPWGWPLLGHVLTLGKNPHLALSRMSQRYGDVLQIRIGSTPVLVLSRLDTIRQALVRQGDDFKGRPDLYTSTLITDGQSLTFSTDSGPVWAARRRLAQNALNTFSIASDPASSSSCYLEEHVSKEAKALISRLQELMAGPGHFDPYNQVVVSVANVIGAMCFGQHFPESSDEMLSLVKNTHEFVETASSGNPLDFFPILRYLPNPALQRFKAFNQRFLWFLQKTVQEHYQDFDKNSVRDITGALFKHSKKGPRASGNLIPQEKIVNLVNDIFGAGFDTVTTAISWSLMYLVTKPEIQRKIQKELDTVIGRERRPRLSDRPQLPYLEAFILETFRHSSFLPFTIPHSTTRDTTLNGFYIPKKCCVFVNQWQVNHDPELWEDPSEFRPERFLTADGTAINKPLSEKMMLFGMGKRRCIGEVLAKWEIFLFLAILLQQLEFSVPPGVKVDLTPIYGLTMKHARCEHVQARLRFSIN

| Structure (SMILES) | Potency | activity change, negative = inhibition |
| --- | --- | --- |
| CC(C)CCCCCCOC(=O)c1ccccc1C(=O)OCCCCCCC(C)C | 63.2 µM (active) |  |
| O=C(O)C1C(C(=O)O)C2(Cl)C(Cl)=C(Cl)C1(Cl)C2(Cl)Cl (stereo not given) |  | 12.1% (inactive) |
| Nc1cccc(Cl)c1 | 40.4 µM (active) and inactive |  |
| Clc1cnc(Oc2ccc(Oc3ncc(Cl)cc3Cl)cc2)c(Cl)c1 | 24.9 µM (active) and inactive |  |
| O=C(O)c1cc(Oc2ccc(C(F)(F)F)cc2Cl)ccc1[N+](=O)[O-] | inactive |  |
| Cl[C@H]1OCCO[C@@H]1Cl | inactive |  |
| Cl/C=C/Cl |  | -13% (inactive) |
| COc1nc(NC(C)C)nc(NC(C)C)n1 | 31.8 µM (active) and 28.3 µM (active) |  |
| O=[N+]([O-])c1cc([As](=O)(O)O)ccc1O | inactive |  |
| CC(C)(C)C(=O)CCl | inactive |  |
| Cc1ccc(O)c(C)c1 | 70 µM (active) and 29.5 µM (active) |  |
| O=[N+]([O-])c1ccc(Cl)cc1 | inactive |  |
| CCOc1ccc(N)cc1 | 35.7 µM (active) |  |
| CNC(=O)O/N=C/C(C)(C)S(C)=O (stereo not given) | inactive |  |
